From publication PMC7862700, “An all-to-all approach to the identification of sequence-specific readers for epigenetic DNA modifications on cytosine”

How the values were obtained:
Assay in all cases: DAPPL (digital affinity profiling via proximity ligation, sequencing); 10 mM Tris-HCl pH 7.5, 50 mM NaCl, 1 mM DTT, 4% glycerol, room temperature, 30 min; GST-TFs on glutathione beads, 16-mer random dsDNA library, 0.1% formaldehyde crosslink after washing; high values mean tight binding
Details in all cases: protein: recombinant; tags: N-terminal GST; dsDNA, one strand shown
ERF = target: T1, ERF (Homo sapiens, UniProt P50548 1-548)
T1 sequence: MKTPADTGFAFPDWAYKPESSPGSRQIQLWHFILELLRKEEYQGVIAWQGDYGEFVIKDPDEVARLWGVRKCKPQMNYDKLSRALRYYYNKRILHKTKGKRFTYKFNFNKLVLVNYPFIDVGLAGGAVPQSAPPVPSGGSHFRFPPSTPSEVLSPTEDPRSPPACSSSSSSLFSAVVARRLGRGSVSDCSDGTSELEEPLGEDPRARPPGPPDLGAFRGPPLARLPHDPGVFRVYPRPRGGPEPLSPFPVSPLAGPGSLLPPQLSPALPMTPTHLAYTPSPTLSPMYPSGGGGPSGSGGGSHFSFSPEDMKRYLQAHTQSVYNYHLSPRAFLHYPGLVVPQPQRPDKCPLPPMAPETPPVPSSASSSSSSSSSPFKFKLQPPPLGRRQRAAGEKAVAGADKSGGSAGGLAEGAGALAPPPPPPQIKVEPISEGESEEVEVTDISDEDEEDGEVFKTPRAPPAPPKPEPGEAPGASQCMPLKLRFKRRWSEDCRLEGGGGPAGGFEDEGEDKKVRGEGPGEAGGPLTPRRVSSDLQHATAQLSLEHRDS
Method in brief: (§1)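 Pools of DNA-barcoded human transcription factors, expressed in yeast as GST fusions on glutathione beads and combined with a tag-only sample, were incubated with 200 nmole of a 16-mer random double-stranded DNA library. Incubation took 30 min at room temperature in Tris/NaCl/DTT/glycerol buffer and was followed by washing, 0.1% formaldehyde crosslinking, proximity ligation (BsaI/T4 ligase, 1 h, 37 °C), PCR amplification and sequencing on an Illumina NextSeq500. Binding signal is the ratio of a hexamer's read frequency for a factor to its frequency for the tag-only sample.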

ETV3L = target: T2, ETV3L (Homo sapiens, UniProt Q6ZN32 1-361)
T2 sequence: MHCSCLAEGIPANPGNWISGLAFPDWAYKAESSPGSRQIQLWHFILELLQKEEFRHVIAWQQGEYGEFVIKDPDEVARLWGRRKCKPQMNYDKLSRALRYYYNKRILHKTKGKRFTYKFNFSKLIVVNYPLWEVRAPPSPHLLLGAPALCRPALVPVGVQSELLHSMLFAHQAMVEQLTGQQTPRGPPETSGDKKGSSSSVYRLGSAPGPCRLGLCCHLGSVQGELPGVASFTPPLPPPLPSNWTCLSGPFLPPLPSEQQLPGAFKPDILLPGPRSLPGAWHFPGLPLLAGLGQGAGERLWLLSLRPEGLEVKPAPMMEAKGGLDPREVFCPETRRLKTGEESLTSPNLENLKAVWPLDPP
Method in brief: as §1

ETS2 = target: T3, ETS2 (Homo sapiens, UniProt P15036 1-469)
T3 sequence: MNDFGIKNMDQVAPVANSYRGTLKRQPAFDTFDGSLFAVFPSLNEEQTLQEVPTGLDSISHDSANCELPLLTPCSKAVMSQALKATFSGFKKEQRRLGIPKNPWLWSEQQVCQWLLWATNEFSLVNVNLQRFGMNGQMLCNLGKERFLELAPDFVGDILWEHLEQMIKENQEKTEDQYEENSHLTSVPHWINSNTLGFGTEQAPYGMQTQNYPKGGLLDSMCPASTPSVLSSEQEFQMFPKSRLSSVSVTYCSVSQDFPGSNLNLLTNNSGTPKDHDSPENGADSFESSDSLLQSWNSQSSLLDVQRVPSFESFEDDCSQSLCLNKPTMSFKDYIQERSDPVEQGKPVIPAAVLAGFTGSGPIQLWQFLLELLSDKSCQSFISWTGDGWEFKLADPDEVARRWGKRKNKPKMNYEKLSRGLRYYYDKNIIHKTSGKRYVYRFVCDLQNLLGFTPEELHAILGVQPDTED
Method in brief: as §1

SPDEF = target: T4, SPDEF (Homo sapiens, UniProt O95238 1-335)
T4 sequence: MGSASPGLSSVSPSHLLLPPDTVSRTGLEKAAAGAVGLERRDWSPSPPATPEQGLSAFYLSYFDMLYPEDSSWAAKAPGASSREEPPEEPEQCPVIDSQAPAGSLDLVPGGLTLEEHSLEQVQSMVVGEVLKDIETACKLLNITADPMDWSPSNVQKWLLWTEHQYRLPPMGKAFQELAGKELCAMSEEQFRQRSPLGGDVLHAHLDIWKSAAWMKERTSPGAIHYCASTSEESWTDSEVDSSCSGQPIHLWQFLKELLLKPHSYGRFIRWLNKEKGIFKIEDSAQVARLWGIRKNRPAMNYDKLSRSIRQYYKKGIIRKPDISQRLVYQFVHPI
Method in brief: as §1

ETV7 = target: T5, ETV7 (Homo sapiens, UniProt Q9Y603 1-341)
T5 sequence: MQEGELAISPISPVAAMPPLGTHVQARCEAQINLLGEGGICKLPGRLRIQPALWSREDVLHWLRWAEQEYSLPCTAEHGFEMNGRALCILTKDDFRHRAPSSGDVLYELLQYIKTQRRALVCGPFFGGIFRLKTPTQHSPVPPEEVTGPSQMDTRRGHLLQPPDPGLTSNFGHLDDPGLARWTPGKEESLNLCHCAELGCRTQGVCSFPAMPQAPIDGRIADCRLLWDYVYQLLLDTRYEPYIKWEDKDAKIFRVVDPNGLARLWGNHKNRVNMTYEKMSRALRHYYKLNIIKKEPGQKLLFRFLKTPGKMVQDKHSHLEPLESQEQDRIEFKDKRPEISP
Method in brief: as §1

ELF5 = target: T6, ELF5 (Homo sapiens, UniProt Q9UKW6-2 1-255)
T6 sequence: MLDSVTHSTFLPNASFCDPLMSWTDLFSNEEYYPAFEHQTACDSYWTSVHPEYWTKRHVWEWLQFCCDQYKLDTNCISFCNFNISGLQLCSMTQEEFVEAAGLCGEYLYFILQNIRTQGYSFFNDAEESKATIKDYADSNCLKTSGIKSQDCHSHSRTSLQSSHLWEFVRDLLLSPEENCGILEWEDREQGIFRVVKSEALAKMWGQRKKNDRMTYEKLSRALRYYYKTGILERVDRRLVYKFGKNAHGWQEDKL
Method in brief: as §1

ETV3 = target: T7, ETV3 (Homo sapiens, UniProt P41162-2 1-143)
T7 sequence: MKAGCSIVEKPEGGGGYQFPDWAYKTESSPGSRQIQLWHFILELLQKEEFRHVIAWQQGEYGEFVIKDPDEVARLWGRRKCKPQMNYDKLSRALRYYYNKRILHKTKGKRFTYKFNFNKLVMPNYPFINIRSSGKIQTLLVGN
Method in brief: as §1

ETV6 = ETV6 (Homo sapiens, UniProt P41212 1-452)
Method in brief: as §1

Chain of ETV6 (P41212 whole entry): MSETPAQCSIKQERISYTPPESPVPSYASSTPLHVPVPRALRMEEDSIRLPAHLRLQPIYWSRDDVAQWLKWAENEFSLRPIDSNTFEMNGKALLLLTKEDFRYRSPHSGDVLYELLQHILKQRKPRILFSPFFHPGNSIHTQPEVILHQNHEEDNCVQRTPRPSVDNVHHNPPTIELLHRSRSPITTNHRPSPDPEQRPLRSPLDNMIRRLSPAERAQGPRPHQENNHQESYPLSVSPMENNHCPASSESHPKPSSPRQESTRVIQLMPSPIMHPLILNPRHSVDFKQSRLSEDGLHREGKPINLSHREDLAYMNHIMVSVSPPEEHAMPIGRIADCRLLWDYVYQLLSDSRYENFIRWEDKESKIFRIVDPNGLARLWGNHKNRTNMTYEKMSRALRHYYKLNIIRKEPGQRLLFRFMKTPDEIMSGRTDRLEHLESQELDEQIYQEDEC

Sequence | binding signal (ERF) | binding signal (ETV3L) | binding signal (ETS2) | binding signal (SPDEF) | binding signal (ETV7) | binding signal (ELF5) | binding signal (ETV3) | binding signal (ETV6)
GAACTC | 1.11 fold enrichment (6-mer frequency, TF over GST control) | 1.3 fold enrichment (6-mer frequency, TF over GST control) | 1.26 fold enrichment (6-mer frequency, TF over GST control) | 1.33 fold enrichment (6-mer frequency, TF over GST control) | 1.29 fold enrichment (6-mer frequency, TF over GST control) | 1.32 fold enrichment (6-mer frequency, TF over GST control) | 1.33 fold enrichment (6-mer frequency, TF over GST control) | 1.28 fold enrichment (6-mer frequency, TF over GST control)
CTATTC | 1.33 fold enrichment (6-mer frequency, TF over GST control) | 1.4 fold enrichment (6-mer frequency, TF over GST control) | 1.32 fold enrichment (6-mer frequency, TF over GST control) | 1.41 fold enrichment (6-mer frequency, TF over GST control) | 1.34 fold enrichment (6-mer frequency, TF over GST control) | 1.29 fold enrichment (6-mer frequency, TF over GST control) | 1.33 fold enrichment (6-mer frequency, TF over GST control) | 1.4 fold enrichment (6-mer frequency, TF over GST control)
TCATCT | 1.21 fold enrichment (6-mer frequency, TF over GST control) | 1.22 fold enrichment (6-mer frequency, TF over GST control) | 1.2 fold enrichment (6-mer frequency, TF over GST control) | 1.07 fold enrichment (6-mer frequency, TF over GST control) | 1.14 fold enrichment (6-mer frequency, TF over GST control) | 1.17 fold enrichment (6-mer frequency, TF over GST control) | 1.19 fold enrichment (6-mer frequency, TF over GST control) | 1.22 fold enrichment (6-mer frequency, TF over GST control)
GTCCTA | 1.32 fold enrichment (6-mer frequency, TF over GST control) | 1.12 fold enrichment (6-mer frequency, TF over GST control) | 1.11 fold enrichment (6-mer frequency, TF over GST control) | 1.29 fold enrichment (6-mer frequency, TF over GST control) | 1.29 fold enrichment (6-mer frequency, TF over GST control) | 1.14 fold enrichment (6-mer frequency, TF over GST control) | 1.25 fold enrichment (6-mer frequency, TF over GST control) | 1.13 fold enrichment (6-mer frequency, TF over GST control)
CTTTGC | 1.32 fold enrichment (6-mer frequency, TF over GST control) | 1.33 fold enrichment (6-mer frequency, TF over GST control) | 1.34 fold enrichment (6-mer frequency, TF over GST control) | 1.24 fold enrichment (6-mer frequency, TF over GST control) | 1.28 fold enrichment (6-mer frequency, TF over GST control) | 1.29 fold enrichment (6-mer frequency, TF over GST control) | 1.37 fold enrichment (6-mer frequency, TF over GST control) | 1.18 fold enrichment (6-mer frequency, TF over GST control)
ACACTT | 1.51 fold enrichment (6-mer frequency, TF over GST control) | 1.64 fold enrichment (6-mer frequency, TF over GST control) | 1.76 fold enrichment (6-mer frequency, TF over GST control) | 1.61 fold enrichment (6-mer frequency, TF over GST control) | 1.78 fold enrichment (6-mer frequency, TF over GST control) | 2.02 fold enrichment (6-mer frequency, TF over GST control) | 1.66 fold enrichment (6-mer frequency, TF over GST control) | 1.95 fold enrichment (6-mer frequency, TF over GST control)
AGCTAT | 1.17 fold enrichment (6-mer frequency, TF over GST control) | 1.17 fold enrichment (6-mer frequency, TF over GST control) | 1.11 fold enrichment (6-mer frequency, TF over GST control) | 1.14 fold enrichment (6-mer frequency, TF over GST control) | 1.13 fold enrichment (6-mer frequency, TF over GST control) | 1.12 fold enrichment (6-mer frequency, TF over GST control) | 1.13 fold enrichment (6-mer frequency, TF over GST control) | 1.08 fold enrichment (6-mer frequency, TF over GST control)
CTCGAC | 1.48 fold enrichment (6-mer frequency, TF over GST control) | 1.37 fold enrichment (6-mer frequency, TF over GST control) | 1.45 fold enrichment (6-mer frequency, TF over GST control) | 1.42 fold enrichment (6-mer frequency, TF over GST control) | 1.37 fold enrichment (6-mer frequency, TF over GST control) | 1.38 fold enrichment (6-mer frequency, TF over GST control) | 1.45 fold enrichment (6-mer frequency, TF over GST control) | 1.63 fold enrichment (6-mer frequency, TF over GST control)
ATAGAT | 1.2 fold enrichment (6-mer frequency, TF over GST control) | 1.25 fold enrichment (6-mer frequency, TF over GST control) | 1.12 fold enrichment (6-mer frequency, TF over GST control) | 1.27 fold enrichment (6-mer frequency, TF over GST control) | 1.17 fold enrichment (6-mer frequency, TF over GST control) | 1.18 fold enrichment (6-mer frequency, TF over GST control) | 1.01 fold enrichment (6-mer frequency, TF over GST control) | 1.15 fold enrichment (6-mer frequency, TF over GST control)
CTAATG | 1.2 fold enrichment (6-mer frequency, TF over GST control) | 1.17 fold enrichment (6-mer frequency, TF over GST control) | 1.25 fold enrichment (6-mer frequency, TF over GST control) | 1.11 fold enrichment (6-mer frequency, TF over GST control) | 1.3 fold enrichment (6-mer frequency, TF over GST control) | 1.23 fold enrichment (6-mer frequency, TF over GST control) | 1.16 fold enrichment (6-mer frequency, TF over GST control) | 1.3 fold enrichment (6-mer frequency, TF over GST control)
TCCAAG | 1.03 fold enrichment (6-mer frequency, TF over GST control) | 1.06 fold enrichment (6-mer frequency, TF over GST control) | 1.13 fold enrichment (6-mer frequency, TF over GST control) | 1.17 fold enrichment (6-mer frequency, TF over GST control) | 1.07 fold enrichment (6-mer frequency, TF over GST control) | 1.07 fold enrichment (6-mer frequency, TF over GST control) | 1.06 fold enrichment (6-mer frequency, TF over GST control) | 1.03 fold enrichment (6-mer frequency, TF over GST control)
TCCTGC | 1.43 fold enrichment (6-mer frequency, TF over GST control) | 1.71 fold enrichment (6-mer frequency, TF over GST control) | 1.65 fold enrichment (6-mer frequency, TF over GST control) | 1.98 fold enrichment (6-mer frequency, TF over GST control) | 1.69 fold enrichment (6-mer frequency, TF over GST control) | 2.12 fold enrichment (6-mer frequency, TF over GST control) | 1.73 fold enrichment (6-mer frequency, TF over GST control) | 1.77 fold enrichment (6-mer frequency, TF over GST control)
